Results on 27 targets are retold here after the supplement of paper PMC10849652.

Of roughly 8,800 targets only a part is listed; those with a hit were picked by preference. About 0.5% of all pairs of compound and target were hits.

Chain of UniProt Q9BRN9 (Q9BRN9 whole entry, looked up): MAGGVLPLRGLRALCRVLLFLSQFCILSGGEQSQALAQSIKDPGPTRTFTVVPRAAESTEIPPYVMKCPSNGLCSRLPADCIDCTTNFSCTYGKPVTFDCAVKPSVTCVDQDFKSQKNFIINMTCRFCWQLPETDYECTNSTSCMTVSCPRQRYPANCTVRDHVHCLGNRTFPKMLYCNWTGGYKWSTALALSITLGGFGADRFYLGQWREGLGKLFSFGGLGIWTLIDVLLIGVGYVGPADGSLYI
Chain of UniProt Q04726 (Q04726 whole entry, looked up): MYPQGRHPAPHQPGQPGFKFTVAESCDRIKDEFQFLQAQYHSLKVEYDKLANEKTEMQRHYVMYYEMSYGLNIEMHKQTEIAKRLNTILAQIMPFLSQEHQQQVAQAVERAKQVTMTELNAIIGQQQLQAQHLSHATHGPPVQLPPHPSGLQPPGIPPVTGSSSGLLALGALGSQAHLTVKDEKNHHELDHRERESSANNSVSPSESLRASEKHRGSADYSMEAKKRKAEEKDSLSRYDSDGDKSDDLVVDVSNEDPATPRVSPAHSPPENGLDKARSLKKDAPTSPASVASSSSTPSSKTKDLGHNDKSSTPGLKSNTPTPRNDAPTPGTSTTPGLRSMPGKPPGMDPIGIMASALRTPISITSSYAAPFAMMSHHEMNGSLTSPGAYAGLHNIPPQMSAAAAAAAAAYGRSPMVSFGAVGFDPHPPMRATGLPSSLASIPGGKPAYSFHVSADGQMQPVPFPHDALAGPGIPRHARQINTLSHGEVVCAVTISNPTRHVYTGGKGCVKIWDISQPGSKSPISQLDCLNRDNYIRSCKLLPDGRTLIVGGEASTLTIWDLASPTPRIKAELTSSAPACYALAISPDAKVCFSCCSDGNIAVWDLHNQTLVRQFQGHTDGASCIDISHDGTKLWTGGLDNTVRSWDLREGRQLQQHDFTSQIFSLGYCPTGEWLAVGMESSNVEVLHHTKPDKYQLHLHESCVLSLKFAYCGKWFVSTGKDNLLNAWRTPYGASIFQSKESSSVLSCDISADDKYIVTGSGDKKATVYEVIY
Chain of UniProt Q9UGU0 (Q9UGU0 whole entry, looked up): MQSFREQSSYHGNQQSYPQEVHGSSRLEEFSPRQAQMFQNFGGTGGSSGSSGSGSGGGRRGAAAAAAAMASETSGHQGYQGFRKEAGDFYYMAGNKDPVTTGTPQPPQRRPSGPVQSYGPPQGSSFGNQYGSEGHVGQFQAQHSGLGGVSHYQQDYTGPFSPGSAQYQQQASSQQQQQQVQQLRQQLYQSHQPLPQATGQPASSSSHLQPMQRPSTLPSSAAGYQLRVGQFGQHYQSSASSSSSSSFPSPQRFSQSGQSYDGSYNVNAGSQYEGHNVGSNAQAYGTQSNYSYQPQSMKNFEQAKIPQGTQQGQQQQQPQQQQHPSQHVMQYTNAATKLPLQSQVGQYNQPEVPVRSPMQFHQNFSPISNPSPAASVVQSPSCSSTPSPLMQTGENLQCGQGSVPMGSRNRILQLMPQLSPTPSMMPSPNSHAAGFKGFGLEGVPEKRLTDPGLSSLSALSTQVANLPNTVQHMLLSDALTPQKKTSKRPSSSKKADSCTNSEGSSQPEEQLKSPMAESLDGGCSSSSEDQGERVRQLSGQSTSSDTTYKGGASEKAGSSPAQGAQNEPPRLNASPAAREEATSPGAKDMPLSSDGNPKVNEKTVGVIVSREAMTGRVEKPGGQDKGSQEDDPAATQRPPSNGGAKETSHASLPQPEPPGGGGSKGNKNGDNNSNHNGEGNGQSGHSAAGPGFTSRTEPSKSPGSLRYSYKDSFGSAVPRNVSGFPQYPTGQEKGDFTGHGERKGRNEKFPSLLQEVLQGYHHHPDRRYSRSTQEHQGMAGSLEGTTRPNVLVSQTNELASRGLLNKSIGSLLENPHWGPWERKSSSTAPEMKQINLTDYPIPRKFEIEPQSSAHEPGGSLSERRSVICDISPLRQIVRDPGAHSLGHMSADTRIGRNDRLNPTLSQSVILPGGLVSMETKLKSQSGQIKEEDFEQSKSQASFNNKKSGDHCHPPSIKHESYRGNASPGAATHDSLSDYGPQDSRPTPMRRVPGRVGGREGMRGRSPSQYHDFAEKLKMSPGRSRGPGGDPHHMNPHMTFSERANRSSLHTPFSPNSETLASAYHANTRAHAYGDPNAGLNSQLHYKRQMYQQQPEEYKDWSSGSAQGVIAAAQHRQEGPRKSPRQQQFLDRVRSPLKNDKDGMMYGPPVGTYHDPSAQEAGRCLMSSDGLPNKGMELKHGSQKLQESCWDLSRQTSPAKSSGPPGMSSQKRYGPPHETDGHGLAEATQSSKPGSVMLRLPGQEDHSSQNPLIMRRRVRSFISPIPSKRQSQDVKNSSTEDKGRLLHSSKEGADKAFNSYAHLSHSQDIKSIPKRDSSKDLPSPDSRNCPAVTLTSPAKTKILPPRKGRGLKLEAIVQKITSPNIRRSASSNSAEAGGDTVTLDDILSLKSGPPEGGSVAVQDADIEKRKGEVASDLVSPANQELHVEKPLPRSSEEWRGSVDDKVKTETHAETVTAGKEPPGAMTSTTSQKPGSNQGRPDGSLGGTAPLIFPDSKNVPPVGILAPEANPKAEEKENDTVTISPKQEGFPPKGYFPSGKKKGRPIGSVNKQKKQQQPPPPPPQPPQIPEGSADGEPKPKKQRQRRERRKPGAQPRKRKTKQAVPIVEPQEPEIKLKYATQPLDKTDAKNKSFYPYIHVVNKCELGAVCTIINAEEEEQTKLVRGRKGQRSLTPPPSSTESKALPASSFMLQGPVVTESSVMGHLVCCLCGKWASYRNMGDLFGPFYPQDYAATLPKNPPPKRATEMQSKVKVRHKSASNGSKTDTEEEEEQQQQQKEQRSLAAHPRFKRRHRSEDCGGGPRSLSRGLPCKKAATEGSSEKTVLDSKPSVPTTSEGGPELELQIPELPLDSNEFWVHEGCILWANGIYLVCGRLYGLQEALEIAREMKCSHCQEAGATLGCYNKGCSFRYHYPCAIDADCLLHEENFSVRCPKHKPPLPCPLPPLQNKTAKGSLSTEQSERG
Chain of UniProt P04350 (P04350 whole entry, looked up): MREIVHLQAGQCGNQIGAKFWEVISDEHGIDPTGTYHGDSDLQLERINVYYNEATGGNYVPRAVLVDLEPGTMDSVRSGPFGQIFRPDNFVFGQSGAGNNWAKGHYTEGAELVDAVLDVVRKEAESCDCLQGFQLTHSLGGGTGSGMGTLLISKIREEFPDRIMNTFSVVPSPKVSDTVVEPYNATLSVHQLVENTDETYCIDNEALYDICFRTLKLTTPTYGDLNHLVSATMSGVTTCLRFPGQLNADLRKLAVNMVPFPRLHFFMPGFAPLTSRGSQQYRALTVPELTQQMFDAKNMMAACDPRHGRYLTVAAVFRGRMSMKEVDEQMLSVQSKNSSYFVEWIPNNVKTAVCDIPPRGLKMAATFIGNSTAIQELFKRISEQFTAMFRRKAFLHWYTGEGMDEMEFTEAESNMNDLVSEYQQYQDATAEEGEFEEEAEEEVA
Chain of UniProt P62328 (P62328 whole entry, looked up): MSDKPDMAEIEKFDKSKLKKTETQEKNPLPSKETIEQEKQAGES
Chain of UniProt Q8TD43 (Q8TD43 whole entry, looked up): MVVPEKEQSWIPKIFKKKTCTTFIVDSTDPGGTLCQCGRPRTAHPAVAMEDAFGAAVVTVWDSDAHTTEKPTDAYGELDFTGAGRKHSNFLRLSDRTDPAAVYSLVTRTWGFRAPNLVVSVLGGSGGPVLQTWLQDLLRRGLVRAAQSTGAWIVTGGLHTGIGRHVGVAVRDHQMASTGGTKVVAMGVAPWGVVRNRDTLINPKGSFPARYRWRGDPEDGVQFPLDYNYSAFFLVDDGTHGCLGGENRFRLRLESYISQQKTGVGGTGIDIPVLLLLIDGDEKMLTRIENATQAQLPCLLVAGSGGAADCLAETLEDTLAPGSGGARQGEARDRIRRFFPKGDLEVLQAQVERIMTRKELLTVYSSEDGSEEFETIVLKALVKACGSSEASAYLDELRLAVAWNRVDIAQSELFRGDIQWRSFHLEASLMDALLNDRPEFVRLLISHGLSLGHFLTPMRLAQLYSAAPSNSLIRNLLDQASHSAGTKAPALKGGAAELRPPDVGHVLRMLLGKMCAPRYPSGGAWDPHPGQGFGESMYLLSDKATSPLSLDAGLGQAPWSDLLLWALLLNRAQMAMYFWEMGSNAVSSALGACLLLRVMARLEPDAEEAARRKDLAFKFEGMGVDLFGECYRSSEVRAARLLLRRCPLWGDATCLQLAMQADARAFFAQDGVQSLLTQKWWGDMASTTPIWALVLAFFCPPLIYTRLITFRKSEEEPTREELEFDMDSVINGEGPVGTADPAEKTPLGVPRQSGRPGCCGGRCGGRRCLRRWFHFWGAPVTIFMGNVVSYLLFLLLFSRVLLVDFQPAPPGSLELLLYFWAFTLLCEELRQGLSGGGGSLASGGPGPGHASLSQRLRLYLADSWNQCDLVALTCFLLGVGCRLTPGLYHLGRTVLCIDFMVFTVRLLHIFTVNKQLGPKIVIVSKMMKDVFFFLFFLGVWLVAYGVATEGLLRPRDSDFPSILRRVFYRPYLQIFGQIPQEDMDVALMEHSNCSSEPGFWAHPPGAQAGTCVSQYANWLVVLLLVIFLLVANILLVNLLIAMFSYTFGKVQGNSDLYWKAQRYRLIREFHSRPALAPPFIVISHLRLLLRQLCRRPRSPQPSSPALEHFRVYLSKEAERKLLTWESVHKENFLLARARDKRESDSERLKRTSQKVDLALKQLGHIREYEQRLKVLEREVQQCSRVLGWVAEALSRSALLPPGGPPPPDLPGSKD
Chain of UniProt P10646 (P10646 whole entry, looked up): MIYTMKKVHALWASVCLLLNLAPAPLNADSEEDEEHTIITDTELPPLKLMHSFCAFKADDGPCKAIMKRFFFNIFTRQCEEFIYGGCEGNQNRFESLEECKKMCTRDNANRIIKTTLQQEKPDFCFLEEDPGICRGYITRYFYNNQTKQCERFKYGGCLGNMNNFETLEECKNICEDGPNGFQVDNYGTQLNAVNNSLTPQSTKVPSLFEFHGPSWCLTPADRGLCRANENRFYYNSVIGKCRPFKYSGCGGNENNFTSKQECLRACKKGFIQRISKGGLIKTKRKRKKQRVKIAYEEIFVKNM

Compound in the test: c1ccc([C@@H]2C[C@H]2NC2CCNCC2)cc1
The test can be described thus: log2 fold change, soluble protein after heating vs DMSO (PISA); higher = thermal stabilisation; K562 lysate, 10 uM; active = over 0.2 and 3.5 SD of the protein, either way, in both replicates (recomputed). The essentials:
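The values are log-two fold changes in thermal stability compared with solvent controls and come from duplicates. They were obtained by TMTpro 16plex LC-MS/MS, with channel sums equalised, on the supernatant after 21,000xg for 90 min. That supernatant came from crude K562 extract at 1 mg/mL protein treated with 10 μM compound for 30 min, heated for 3 min across 48°C-58°C, pooled and brought to 0.5% NP-40 at 4°C.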
As for TJP1 (UniProt H0Y3R8), the log2 fold change was 0.031 (inactive).

Take TUBB6 (UniProt K7ES63): the log2 fold change is -0.085 (inactive).

For U2AF1L5 (UniProt P0DN76), the log2 fold change is -0.499 (inactive).

Take TENM4 (UniProt Q6N022): the log2 fold change is 0.137 (inactive).

For the target TSPAN3 (UniProt O60637), the log2 fold change was 0.16 (inactive).

Turning to TUBB4A (UniProt P04350), the log2 fold change is 0.044 (inactive).

For the target TMEM161B (UniProt Q8NDZ6), the log2 fold change was -0.025 (inactive).

TPM3 isoform 3 (UniProt P06753): the log2 fold change is -0.266 (inactive).

Turning to TRPM4 (UniProt Q8TD43), the log2 fold change was -0.354 (inactive).

With TRAF7 (UniProt Q6Q0C0), the log2 fold change was 0.238 (inactive).

With TM2D3 (UniProt Q9BRN9), the log2 fold change is -0.513 (inactive).

TMSB4X (UniProt P62328): the log2 fold change is 0.176 (inactive).

As for TCF4 (UniProt P15884), the log2 fold change is 0.091 (inactive).

As to TNFAIP3 (UniProt P21580), the log2 fold change is 0.06 (inactive).

For TCF20 (UniProt Q9UGU0), the log2 fold change is -0.059 (inactive).

Turning to TUBB4A (UniProt M0QYM7), the log2 fold change was -0.074 (inactive).

In the case of TLE3 isoform 5 (UniProt Q04726), the log2 fold change was 0.199 (inactive).

For the target TCF3 (UniProt X6REB3), the log2 fold change is -0.25 (inactive).

On to TFPI (UniProt P10646), for which the log2 fold change was 0.269 (inactive).

Turning to TNKS (UniProt O95271), the log2 fold change was -0.035 (inactive).

In the case of UBIAD1 (UniProt Q9Y5Z9), the log2 fold change is 0.025 (inactive).

On to TMEM132A isoform 2 (UniProt Q24JP5), for which the log2 fold change was -0.066 (inactive).

In the case of TUBA4A (UniProt C9JQ00), the log2 fold change is 0.056 (inactive).

As to TPD52L2 isoform 3 (UniProt O43399), the log2 fold change was 0.098 (inactive).

On to TLK2 isoform 3 (UniProt Q86UE8), for which the log2 fold change was 0.097 (inactive).

Take UBN1 (UniProt Q9NPG3): the log2 fold change is 0.085 (inactive).

In the case of TNIK isoform 5 (UniProt Q9UKE5), the log2 fold change is -0.041 (inactive).
